Shown are actives, neighbours in structure and some others; about 1.3% of the full set was active somewhere.
MOR-DOR inv ag: mu-delta opioid heterodimer inverse agonism | inhibition, % at 9.3 µM | AID 504357 | 0.21% of 340,000 active | P35372+P41143 | cell-based MOR-DOR heterodimer luminescence; in the data active = inhibition above about 22%, passing the limit was not always enough
PvdQ inh: P. aeruginosa PvdQ acylase inhibition. purified PvdQ acylase, fluorescence plate reader. inhibition, % at 10 µM. 0.063% of 340,000 active. AID 488965; in the data active = inhibition above about 30%, passing the limit was not always enough
CR mimetic SO: yeast age-related superoxide inhibition as caloric restriction mimetic. S. cerevisiae aged cells, superoxide DHE fluorescence; hits give low values. superoxide response (% of plate mean), % at 10 µM. 0.18% of 330,000 active;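 active = superoxide response under a set limit, about three screen SD below normal, cut at about 65% in these data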;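 note: yeast aged for seven days with compound at 30 °C before DHE staining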
OPRM1-OPRD1 ag: agonists of human mu-delta opioid receptor heterodimerization; cells, OPRM1-OPRD1 heterodimerization, luminescence; P35372+P41143; 0.3% of 340,000 active; AID 504326; activation, % at 9.3 µM; in the data active = activation above about 18%
HTR5A inv ag: counter-screen for OPRM1-OPRD1 inverse agonists: human HTR5A inverse agonism; inhibition, % at 9.3 µM; P47898; HTR5A cell line, luminescence; 0.083% of 340,000 active; in the data active = inhibition mostly above about 23%, no sharp cut-off; inactive = mostly below about 18%
Target sequence (P47898 whole entry, looked up): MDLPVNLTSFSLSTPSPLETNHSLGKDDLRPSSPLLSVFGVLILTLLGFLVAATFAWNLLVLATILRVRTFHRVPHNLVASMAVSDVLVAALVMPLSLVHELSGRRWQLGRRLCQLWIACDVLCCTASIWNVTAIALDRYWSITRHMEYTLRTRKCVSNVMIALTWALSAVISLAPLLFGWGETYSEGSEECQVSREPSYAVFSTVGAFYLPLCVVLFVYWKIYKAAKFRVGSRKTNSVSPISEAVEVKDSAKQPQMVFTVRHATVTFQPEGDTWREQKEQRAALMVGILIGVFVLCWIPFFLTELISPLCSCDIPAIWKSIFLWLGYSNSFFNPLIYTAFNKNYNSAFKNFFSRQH
HTR5A ag ctr: counter-screen for OPRM1-OPRD1 agonists: human HTR5A agonism | P47898 | HTR5A agonist assay, luminescence, cell-based | 0.61% of 340,000 active | AID 504692 | activation, % at 9.3 µM; in the data active = activation mostly above about 9.5%, no sharp cut-off; inactive = mostly below about 7.6%
CR mimetic CP: yeast aging superoxide inhibition, cherry pick confirmation | shares compounds with CR mimetic SO | S. cerevisiae aging, superoxide DHE fluorescence; hits give low values | superoxide response (% of plate), % at 10 µM | 1% of 850 active | AID 434994;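 active = superoxide signal below 65% of the plate average of sample wells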;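 note: cells aged with compound for 7 days at 30 degrees C before staining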
DHE fluor count: DHE fluorescence interference, counter-screen artifact | shares compounds with CR mimetic SO | S. cerevisiae BY4741, flow cytometry; hits give low values | fluorescence response, % at 10 µM | 850 tested, under 10 active | AID 435000;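 active = fluorescence response below 15%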;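 note: lower means stronger quenching of DHE signal or ROS scavenging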
Numbers stand for hits; i = inactive; nt = not tested or not shown.

SMILES	MOR-DOR inv ag	PvdQ inh	CR mimetic SO	OPRM1-OPRD1 ag	HTR5A inv ag	HTR5A ag ctr	CR mimetic CP	DHE fluor count
CCC(C)NCCOCCOc1ccc(F)cc1 (stereo unspecified)	i	i	i	i	i	i	nt	nt
O=C(Cc1ccc(-n2c(=S)[nH]c3ccccc3c2=O)cc1)N1CCN(c2ccccc2)CC1	i	i	65.3	i	i	i	i	i
O=C(Nc1ccccc1)/C(=C/c1cccc(Br)c1)NC(=O)c1ccco1	i	i	i	i	i	i	nt	nt
CCCCn1c2ccccc2c2cc(CC(N)=O)ccc21	i	i	i	i	i	i	i	i
Cc1ccsc1CNS(=O)(=O)c1ccc(F)cc1	i	i	60.1	i	i	i	i	i
CC(=O)c1cnc2c(-c3ccccc3)c(-c3ccccc3)nn2c1C	i	i	i	i	i	i	i	i
CCOc1ccc2nc(NCCCNS(=O)(=O)c3ccccc3)c(C#N)cc2c1	i	i	64.7	i	i	i	i	i
CC(=O)Nc1ccc(NC(=O)COC(=O)c2cc(S(=O)(=O)N3CCCC3)ccc2O)cc1	i	i	61.9	i	i	i	i	i
Cc1n[nH]c(=S)n(/N=C/c2cccc([N+](=O)[O-])c2)c1=O	i	i	61.0	i	i	i	i	i
COCCN(C(=O)c1cc(-c2ccccc2Cl)nc2ccccc12)c1c(N)n(CC(C)C)c(=O)[nH]c1=O	i	i	nt	i	i	i	nt	nt
Cc1ncc(CO)c2c1Oc1nc(-c3ccccc3)nc(SCC(=O)N(C)c3ccccc3)c1C2	nt	nt	i	nt	nt	nt	nt	nt
Cc1cccc(C)c1NC(=O)C(=O)NCCc1c[nH]c2ccccc12	i	i	i	i	i	i	nt	nt
OC(CN1CCCCC1)Cn1c2ccc(Cl)cc2c2cc(Cl)ccc21 (stereo unspecified)	i	i	45.1	i	i	i	i	i
C=CCOc1ccccc1CN1CCC(Oc2ccc(C(=O)N3CCCC3)cc2)CC1	i	i	64.8	i	i	i	i	i
OCCNCC(O)Cn1c2ccccc2c2ccccc21 (stereo unspecified)	i	i	i	i	i	i	i	i
CN(C)c1ccc(/C=N/NC(=O)c2ccc(-n3cnnn3)cc2)cc1	i	i	i	i	i	i	nt	nt
O=C(C[C@@H]1C/C=C/CC[C@@H](Cc2ccc(F)cc2)C(=O)O[C@H](c2ccccc2)CNC1=O)NCCO	i	i	i	i	i	i	nt	nt
Cc1ccc(-c2nn(-c3ccccc3)cc2C=C2C(=O)CC(C)(C)CC2=O)cc1	i	i	i	i	i	i	nt	nt
CC(=O)N1CCC(C(=O)Nc2cc(C)cc(C)c2)CC1	i	i	61.4	i	i	i	i	i
OC(CN1CCOCC1)Cn1c2ccccc2c2ccccc21 (stereo unspecified)	i	i	43.8	i	i	i	i	i
CSCCC(NC(=O)C1CCC(C)CC1)C(=O)NCCN1CCOCC1 (stereo unspecified)	i	i	58.0	i	i	i	i	i
CCn1c2ccccc2c2cc(NC(C)=O)ccc21	i	i	i	i	i	i	i	i
CC(=O)c1ccc(S(=O)(=O)N(CC(=O)NC2CC2)Cc2ccc(F)cc2)cc1	i	i	nt	i	i	i	nt	nt
CC(C)Cn1cc(C(=O)NCc2cccs2)c2c3ccccc3n(C)c2c1=O	i	i	62.3	i	i	i	i	i
CC(C)=NNc1nc2sc3c(c2c(=O)[nH]1)CC(C)(C)OC3	i	i	50.0	i	i	i	i	i
SMILES	MOR-DOR inv ag	PvdQ inh	CR mimetic SO	OPRM1-OPRD1 ag	HTR5A inv ag	HTR5A ag ctr	CR mimetic CP	DHE fluor count
CCCCN(CC)C(=O)c1cc2cc3ccc(OC)cc3nc2o1	i	i	i	i	i	i	nt	nt
CCCCCC(=O)NC(=S)Nc1cccc(C(C)=O)c1	i	i	60.2	i	i	i	i	i
CCN(CC)c1ccc(C(=O)NNC(=O)CCNC(=O)c2ccccc2)cc1	i	i	i	i	i	i	nt	nt
O=C1C2C3C=CC(C4CC34)C2C(=O)N1CCc1ccccc1 (stereo unspecified)	i	i	i	i	i	i	nt	nt
CC(C)c1ccc(N(CC(=O)NCc2ccco2)C(=O)CCC(=O)Nc2nccs2)cc1	i	i	i	i	i	i	nt	nt
NC(=NC(=O)c1ccc(OC(F)(F)F)cc1)c1ccc(C(F)(F)F)cn1	i	i	62.4	i	i	i	i	i
CC1CC(C)CN(CC(=O)NCCc2ccc(S(N)(=O)=O)cc2)C1 (stereo unspecified)	i	i	61.7	i	i	i	i	i
Cc1cc(C)n2nc(-c3cccc(Br)c3)cc2n1	i	i	i	i	i	i	i	i
C=CCN(CC=C)CC(O)Cn1c2ccccc2c2ccccc21 (stereo unspecified)	i	i	i	i	i	i	i	i
Cn1nc(C(=O)OCC(=O)N2CCc3ccccc32)c2ccccc2c1=O	i	i	i	i	i	i	nt	nt
Cc1cc(N)n2nc(-c3ccccc3)c(-c3ccccc3)c2n1	i	i	i	i	i	i	i	i
Cc1nc2ccccc2c2oc(C(=O)Nc3ccc4c(c3)OCCO4)cc12	i	i	i	i	i	i	nt	nt
COc1ccc([N+](=O)[O-])cc1N(CC(O)CN(C)C)S(=O)(=O)c1ccccc1 (stereo unspecified)	i	i	54.4	i	i	i	i	i
CCN(CC)CC(O)Cn1c2ccccc2c2ccccc21 (stereo unspecified)	i	i	i	i	i	i	i	i
CC1(C)CC(=O)c2c(-c3cccs3)n[nH]c2C1	i	i	63.8	i	i	i	i	i
CC1(C)Cc2c(sc3nc(N/N=C/c4ccccc4)[nH]c(=O)c23)CO1	i	i	i	i	i	i	nt	nt
CCCC(C)NC(=S)NC(=O)c1cc(S(=O)(=O)N2CCOCC2)ccc1C (stereo unspecified)	i	i	i	i	i	i	nt	nt
O=C(COc1ccc(Br)cc1)N1CCNC1=O	i	i	i	i	i	i	nt	nt
CSc1ncc(Cl)c(C(=O)Nc2ccc(C)c(C)c2)n1	i	i	65.3	i	i	i	i	i
Cc1cc(-c2ccccc2)nc2cc(C(=O)NCCCn3ccnc3)nn12	i	i	i	i	i	i	nt	nt
COc1cccc(NC(=O)c2nc(SC)ncc2Cl)c1	i	i	i	i	i	i	i	i
CN1CCN(C(c2ccc(Cl)cc2)c2cc(Cl)c3cccnc3c2O)CC1 (stereo unspecified)	i	i	i	i	i	i	nt	nt
CC(C)(C)NC(=O)CN(CCN1CCOCC1)C(=O)CNS(=O)(=O)c1ccc(Cl)cc1	i	i	i	i	i	i	nt	nt
CCCCn1c(N)c(N(CCOC)C(=O)CCS(=O)(=O)c2ccc(Cl)cc2)c(=O)[nH]c1=O	i	i	i	i	i	i	nt	nt
CCOc1ccccc1NC(=O)C(c1ccccc1)N1CCN(CC(=O)N2CCCC2)CC1 (stereo unspecified)	i	i	i	i	i	i	nt	nt
CCN1CCN(CC(=O)Nc2ccc(S(=O)(=O)N3C(C)CCCC3C)cc2)CC1 (stereo unspecified)	i	i	i	i	i	i	nt	nt
Clc1ccc(/C=C/c2nc(Cl)c(-c3ccc(Cl)cc3)c(Cl)n2)cc1	i	i	62.8	i	i	i	i	i
